Source: PubChem BioAssay (EPA / NIEHS)
Values joined by “and” are separate entries in the source; they are usually repeats but may differ in a detail not shown here. Identical values can stand only once. Where a structure was tested more than once in an assay, its records may differ in their call. Active and inactive are the calls of the source. The calls were made as follows: active = hit-call score of the fitted dose curve at least 0.9, where 1 is the maximum; inactive = score below 0.9.

Test system: not listed separately
Assay: ATG_Ets_CIS: Attagene CIS-FACTORIAL HepG2 Assay for human Erythroblast Transformation Specific (ETS) (AID 2282941)
Conditions: HepG2 ETS cis-reporter transcription, actives raise or lower the signal
Outline: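 Cis-regulated reporter mRNA induction in HepG2 (transient transfection), 24 h exposure, RT-PCR plus capillary electrophoresis detection; DMSO serves as negative control and baseline.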

Structure (SMILES) | outcome | AC50
NC(N)=NC(N)=NCCc1ccccc1 | inactive | 
CC/C=C\CCOC(=O)C(C)C | inactive | 
CC(C)=CCCC(C)=CC(=O)O | inactive | 
CCC=C(C)C=O | inactive | 
C=C1CC[C@H]2O[C@]2(C)CC[C@@H]2[C@@H]1CC2(C)C | inactive | 
CCC(=O)OC/C=C(\C)CCC=C(C)C | inactive | 
CCO[Si](CCC#N)(OCC)OCC | inactive | 
CC(C)(O)CCc1ccccc1 | inactive | 
CC(=O)C1C(=O)C=C(C)OC1=O (centres undefined) | inactive | 
CCc1cccc(O)c1 | inactive | 
CC(CO)(CO)[N+](=O)[O-] | inactive | 
C[C@H](CCC(=O)O)[C@H]1CC[C@H]2[C@@H]3CC[C@@H]4C[C@H](O)CC[C@]4(C)[C@H]3CC[C@]12C | inactive | 
CCC(C)(C)C1CCC(OC)CC1 (centres undefined) | inactive | 
C=CC(=O)OCC(CO)(COC(=O)C=C)COC(=O)C=C | inactive | 
CN(C)c1ccc(C=O)cc1 | inactive | 
CC1=CCC(C(C)(C)O)CC1 (centres undefined) | inactive | 
CC(=O)CC(=O)N(C)C | inactive | 

Structure (SMILES) | outcome | AC50
CCCc1ccc(O)cc1 | inactive | 
C=C1CC/C=C(\C)CC[C@@H]2[C@@H]1CC2(C)C | inactive | 
C=CC(C)(CCC=C(C)C)OC(=O)CC (centres undefined) | inactive | 
CCCCCCCCCCOC(=O)c1ccccc1C(=O)OCCCCCCCC | inactive | 
CC(O)COCC(C)O (centres undefined) | inactive | 
O=C1CCCCCCCCCCCC(=O)OCCO1 | inactive | 
NC(=O)c1c(Cl)cccc1Cl | inactive | 
c1ccc2c(c1)-c1ccc3ccc4cccc5cc-2c1c3c45 | inactive | 
CC1=C(C=O)C(C)(C)CCC1 | inactive | 
CC(C)OB(OC(C)C)OC(C)C | inactive | 
COc1ccc2[nH]cc(CCNC(C)=O)c2c1 | inactive | 
CCC(=O)OCC=Cc1ccccc1 | inactive | 
CC(C)CCOC(=O)CC(C)C | inactive | 
C#C[C@]1(O)CC[C@H]2[C@@H]3CCc4cc(O)ccc4[C@H]3CC[C@@]21C | inactive | 100 µM (active)
O=c1cc[nH]cc1 | inactive | 
CCC(C)(CCCC(C)C)OC(C)=O (centres undefined) | inactive | 
O=C1OCc2ccccc21 | inactive | 

Molecular target: Hepatocyte nuclear factor 3-beta (Homo sapiens) (UniProt Q9Y261)
Assay: ATG_FoxA2_CIS: Attagene CIS-FACTORIAL HepG2 Assay for human Forkhead box A2 (FOXA2) (AID 2282942)
Conditions: HepG2 cis-reporter transcription factor activity, 24 h; actives raise or lower the signal
Outline: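 Multiplexed cis-element reporter assay in transiently transfected HepG2. Twenty-four hours post-dosing, RNA was reverse-transcribed, amplified, FAM-labelled, HpaI-digested and separated by CE. Activity gain or loss relative to DMSO.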

Chain of Hepatocyte nuclear factor 3-beta (Homo sapiens) (Q9Y261 whole entry, looked up): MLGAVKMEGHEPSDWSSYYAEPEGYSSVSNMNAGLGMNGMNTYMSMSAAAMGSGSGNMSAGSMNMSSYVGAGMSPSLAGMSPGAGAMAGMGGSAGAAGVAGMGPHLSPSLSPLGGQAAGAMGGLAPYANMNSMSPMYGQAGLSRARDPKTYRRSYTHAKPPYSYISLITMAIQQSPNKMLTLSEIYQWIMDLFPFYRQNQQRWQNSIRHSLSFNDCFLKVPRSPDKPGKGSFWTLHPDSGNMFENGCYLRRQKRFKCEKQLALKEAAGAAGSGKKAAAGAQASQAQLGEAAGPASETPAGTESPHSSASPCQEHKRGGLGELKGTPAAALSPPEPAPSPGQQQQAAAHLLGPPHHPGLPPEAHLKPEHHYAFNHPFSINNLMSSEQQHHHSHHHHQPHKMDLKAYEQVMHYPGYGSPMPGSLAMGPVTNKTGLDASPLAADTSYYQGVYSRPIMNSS

Structure (SMILES) | outcome | AC50
NC(N)=NC(N)=NCCc1ccccc1 | inactive | 
CC/C=C\CCOC(=O)C(C)C | inactive | 
CC(C)=CCCC(C)=CC(=O)O | inactive | 
CCC=C(C)C=O | inactive | 
C=C1CC[C@H]2O[C@]2(C)CC[C@@H]2[C@@H]1CC2(C)C | inactive | 
CCC(=O)OC/C=C(\C)CCC=C(C)C | inactive | 
CCO[Si](CCC#N)(OCC)OCC | inactive | 
CC(C)(O)CCc1ccccc1 | inactive | 
CC(=O)C1C(=O)C=C(C)OC1=O (centres undefined) | inactive | 
CCc1cccc(O)c1 | inactive | 
CC(CO)(CO)[N+](=O)[O-] | inactive | 
C[C@H](CCC(=O)O)[C@H]1CC[C@H]2[C@@H]3CC[C@@H]4C[C@H](O)CC[C@]4(C)[C@H]3CC[C@]12C |  | 170 µM (active)
CCC(C)(C)C1CCC(OC)CC1 (centres undefined) | inactive | 
C=CC(=O)OCC(CO)(COC(=O)C=C)COC(=O)C=C |  | 123 µM (active)
CN(C)c1ccc(C=O)cc1 | inactive | 
CC1=CCC(C(C)(C)O)CC1 (centres undefined) | inactive | 
CC(=O)CC(=O)N(C)C | inactive | 

Structure (SMILES) | outcome | AC50
CCCc1ccc(O)cc1 | inactive | 
C=C1CC/C=C(\C)CC[C@@H]2[C@@H]1CC2(C)C | inactive | 
C=CC(C)(CCC=C(C)C)OC(=O)CC (centres undefined) | inactive | 
CCCCCCCCCCOC(=O)c1ccccc1C(=O)OCCCCCCCC | inactive | 
CC(O)COCC(C)O (centres undefined) | inactive | 
O=C1CCCCCCCCCCCC(=O)OCCO1 | inactive | 
NC(=O)c1c(Cl)cccc1Cl | inactive | 
c1ccc2c(c1)-c1ccc3ccc4cccc5cc-2c1c3c45 |  | 0.381 µM (active)
CC1=C(C=O)C(C)(C)CCC1 | inactive | 
CC(C)OB(OC(C)C)OC(C)C | inactive | 
COc1ccc2[nH]cc(CCNC(C)=O)c2c1 | inactive | 
CCC(=O)OCC=Cc1ccccc1 | inactive | 
CC(C)CCOC(=O)CC(C)C | inactive | 
C#C[C@]1(O)CC[C@H]2[C@@H]3CCc4cc(O)ccc4[C@H]3CC[C@@]21C | inactive | 
O=c1cc[nH]cc1 | inactive | 
CCC(C)(CCCC(C)C)OC(C)=O (centres undefined) | inactive | 
O=C1OCc2ccccc21 | inactive | 

Test system: not listed separately
Assay: ATG_FoxO_CIS: Attagene CIS-FACTORIAL HepG2 Assay for human Forkhead box O (FoxO) (AID 2282943)
Conditions: HepG2 Attagene cis-reporter, FoxO element, mRNA; actives raise or lower the signal
Outline: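 Transfected HepG2 reporter cells exposed to test chemical for 24 h; reporter RNA measured by reverse transcription, PCR and fluorescent capillary electrophoresis; curves fitted for increases and decreases against DMSO.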

Structure (SMILES) | outcome | AC50
NC(N)=NC(N)=NCCc1ccccc1 | inactive | 
CC/C=C\CCOC(=O)C(C)C | inactive | 
CC(C)=CCCC(C)=CC(=O)O | inactive | 
CCC=C(C)C=O | inactive | 
C=C1CC[C@H]2O[C@]2(C)CC[C@@H]2[C@@H]1CC2(C)C | inactive | 
CCC(=O)OC/C=C(\C)CCC=C(C)C | inactive | 
CCO[Si](CCC#N)(OCC)OCC | inactive | 
CC(C)(O)CCc1ccccc1 | inactive | 
CC(=O)C1C(=O)C=C(C)OC1=O (centres undefined) | inactive | 
CCc1cccc(O)c1 | inactive | 
CC(CO)(CO)[N+](=O)[O-] | inactive | 
C[C@H](CCC(=O)O)[C@H]1CC[C@H]2[C@@H]3CC[C@@H]4C[C@H](O)CC[C@]4(C)[C@H]3CC[C@]12C | inactive | 
CCC(C)(C)C1CCC(OC)CC1 (centres undefined) | inactive | 
C=CC(=O)OCC(CO)(COC(=O)C=C)COC(=O)C=C |  | 13.4 µM (active)
CN(C)c1ccc(C=O)cc1 | inactive | 
CC1=CCC(C(C)(C)O)CC1 (centres undefined) | inactive | 
CC(=O)CC(=O)N(C)C | inactive | 

Structure (SMILES) | outcome | AC50
CCCc1ccc(O)cc1 | inactive | 
C=C1CC/C=C(\C)CC[C@@H]2[C@@H]1CC2(C)C | inactive | 
C=CC(C)(CCC=C(C)C)OC(=O)CC (centres undefined) | inactive | 
CCCCCCCCCCOC(=O)c1ccccc1C(=O)OCCCCCCCC | inactive | 
CC(O)COCC(C)O (centres undefined) | inactive | 
O=C1CCCCCCCCCCCC(=O)OCCO1 | inactive | 
NC(=O)c1c(Cl)cccc1Cl | inactive | 
c1ccc2c(c1)-c1ccc3ccc4cccc5cc-2c1c3c45 | inactive | 
CC1=C(C=O)C(C)(C)CCC1 | inactive | 
CC(C)OB(OC(C)C)OC(C)C | inactive | 
COc1ccc2[nH]cc(CCNC(C)=O)c2c1 | inactive | 
CCC(=O)OCC=Cc1ccccc1 | inactive | 
CC(C)CCOC(=O)CC(C)C | inactive | 
C#C[C@]1(O)CC[C@H]2[C@@H]3CCc4cc(O)ccc4[C@H]3CC[C@@]21C | inactive | 180 µM (active) and 72.5 µM (active) and 50.9 µM (active)
O=c1cc[nH]cc1 | inactive | 
CCC(C)(CCCC(C)C)OC(C)=O (centres undefined) | inactive | 
O=C1OCc2ccccc21 | inactive | 
